Results published in PubChem BioAssay (NCATS).
Results filed as inconclusive are left out. The source made the active and inactive calls. The call rests on the fitted dose curve; in most records, active means well fitted curve in the direction sought with a large enough effect; inconclusive means small, poorly fitted or top-dose-only effect, or another doubt; inactive means no such curve, though single readings can be large; an effect the other way counts as inactive or inconclusive.

Columns and labels:
[1] = target: Cellular tumor antigen p53 (Homo sapiens) (UniProt P04637); assay: Primary qHTS for small molecule compounds that upregulate eGFP-tagged delta133p53alpha (in N-terminal) cells. (AID 2060322); settings: NCI-H358 eGFP-delta133p53alpha fluorescence, 24 h; activation: active compounds read high;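 further: series mostly up to about 56 µM; 0% = DMSO vehicle and 100% = reference activator; nearly all actives have a fitted effect of over 75% in size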
Outline: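 NCI-H358 cells pre-induced 24 h with 10 ng/ml doxycycline to express N-terminal eGFP-delta133p53alpha, then dosed 24 h at 37C without doxycycline; fixed, Hoechst-stained, GFP intensity by laser scanning cytometry, normalized to DMSO (0%) and 57.5 uM 5-azacytidine (100%).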

[2] = target: Aldehyde dehydrogenase, mitochondrial (Homo sapiens) (UniProt P05091); assay: qHTS for Inhibitors of the Aldehyde Dehydrogenase Family (ALDH2) Primary screen (AID 2061308);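 further: plate controls were vehicle for no effect and reference inhibitor for full effect; nearly all actives have a fitted effect of over 55% in size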
[3] = target: Retinaldehyde dehydrogenase 3 (Homo sapiens) (UniProt P47895); assay: qHTS for Inhibitors of the Aldehyde Dehydrogenase Family (ALDH1A3) Primary screen (AID 2061315);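 further: plate controls were DMSO vehicle for no effect and reference inhibitor for full effect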

Chain of Cellular tumor antigen p53 (Homo sapiens) (P04637 whole entry, looked up): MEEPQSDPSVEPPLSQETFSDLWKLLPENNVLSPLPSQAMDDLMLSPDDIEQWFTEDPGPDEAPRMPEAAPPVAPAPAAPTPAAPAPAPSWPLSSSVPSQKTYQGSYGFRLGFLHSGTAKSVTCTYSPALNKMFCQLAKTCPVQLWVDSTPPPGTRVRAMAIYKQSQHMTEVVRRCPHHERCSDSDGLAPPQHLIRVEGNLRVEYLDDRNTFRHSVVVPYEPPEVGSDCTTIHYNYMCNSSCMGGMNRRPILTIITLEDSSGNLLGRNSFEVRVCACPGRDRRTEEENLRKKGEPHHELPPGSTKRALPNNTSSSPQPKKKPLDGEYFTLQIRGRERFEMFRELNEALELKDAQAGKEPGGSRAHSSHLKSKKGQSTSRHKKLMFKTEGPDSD

CCCOC(c1cc2nccc(C(=O)O)c2[nH]1)c1ccccc1Cl (stereo not drawn)
inactive: activation [1] 0.333% | Potency [2] | Potency [3]

O=C(O[C@H]1[C@@H]2C[C@@H]3OC[C@@](O)([C@H]2[C@H](O[C@@H]2O[C@H](CO)[C@@H](O)[C@H](O)[C@H]2O)O3)[C@@H]1O)c1ccccc1
inactive: activation [1] 5.36% | Potency [2] | Potency [3]

COc1ccc([C@H]2OC[C@H]3[C@@H]2CO[C@@H]3c2ccc(O[C@@H]3O[C@H](CO)C(O)[C@H](O)[C@H]3O)c(OC)c2)cc1OC (stereo partly drawn)
inactive: activation [1] -1.79% | Potency [2] | Potency [3]

C=C1CCc2occ(C)c2[C@H]2[C@H]1[C@@]13O[C@@]1(C[C@@H](C)[C@H]3OC(C)=O)[C@H]1O[C@@]21C
inactive: activation [1] -19.6% | Potency [2] | Potency [3]

C[C@@H]1O[C@@H](OC[C@H]2O[C@@H](OC(CCCCc3ccc(O)cc3)CCc3ccc(O)cc3)[C@H](O)[C@@H](O)[C@@H]2O)[C@H](O)[C@H](O)[C@H]1O (stereo partly drawn)
inactive: activation [1] 6.11% | Potency [2] | Potency [3]

O=C(O)c1ccnc(-c2cc(C(=O)NCCc3ccccc3)ccn2)c1
inactive: activation [1] 4.47% | Potency [2] | Potency [3]

CC1(C)CC[C@]2(C(=O)O[C@@H]3O[C@H](CO)[C@@H](O)[C@H](O)[C@H]3O)CC[C@]3(C)C(=CCC4[C@@]5(C)C[C@@H](O)[C@H](O)C(CO)(CO)C5CC[C@]43C)C2[C@@H]1O (stereo partly drawn)
inactive: activation [1] -15.3% | Potency [2] | Potency [3]

CC[C@@H](C)[C@H]1C(=O)O[C@H](C(C)C)C(=O)N(C)[C@@H](C(C)C)C(=O)O[C@H](C(C)C)C(=O)N(C)[C@@H](C(C)C)C(=O)O[C@H](CC(C)C)C(=O)N1C
inactive: activation [1] 22.3% | Potency [2] | Potency [3]

CC(C)CN(C[C@@H](O)[C@H](Cc1ccccc1)NC(=O)O[C@@H]1CO[C@H]2OCC[C@H]21)S(=O)(=O)c1ccc(N)cc1
inactive: activation [1] -7.16% | Potency [2] | Potency [3]

CC(C)=CC/C=C(/C)[C@H]1CC[C@]2(C)[C@@H]1[C@H](O)CC1[C@@]3(C)CC[C@H](O)C(C)(C)[C@@H]3[C@@H](O[C@@H]3O[C@H](CO)[C@@H](O)[C@H](O)[C@H]3O[C@@H]3O[C@@H](C)[C@H](O)[C@@H](O)[C@H]3O)C[C@]12C (stereo partly drawn)
inactive: activation [1] -7.63% | Potency [2] | Potency [3]

C[C@H]1CC[C@@]2(OC1)O[C@H]1CC3C4CC[C@H]5C[C@@H](O)[C@H](O)C[C@]5(C)C4=CC(=O)[C@]3(C)[C@H]1[C@@H]2C (stereo partly drawn)
inactive: activation [1] 14.3% | Potency [2] | Potency [3]

CO[C@@H]1[C@H](O)CCC2(CO2)[C@H]1[C@@]1(C)O[C@@H]1CC=C(C)C (stereo partly drawn)
inactive: activation [1] 0.763% | Potency [2] | Potency [3]

COC(=O)Cn1nc(-c2cccc(OC)c2)c2ccccc21
inactive: activation [1] -1.67% | Potency [2] | Potency [3]

CC(=O)O[C@@H]1[C@@H](OC(C)=O)[C@H](C)O[C@@H](O[C@H]2[C@@H]3C=CO[C@@H](O[C@@H]4O[C@H](CO)[C@@H](O)[C@H](O)[C@H]4O)[C@@H]3[C@@]3(CO)O[C@@H]23)[C@@H]1OC(=O)/C=C/c1ccccc1
inactive: activation [1] -1.53% | Potency [2] | Potency [3]

CC(=O)O[C@@H]1c2c(C)coc2C(=O)[C@@]23O[C@@H]2CC[C@H](C)[C@@]13C
inactive: activation [1] -2.68% | Potency [2] | Potency [3]

O=C(O)CC1(O)C(=O)Nc2ccccc21 (stereo not drawn)
inactive: activation [1] 1.79% | Potency [2] | Potency [3]

C[C@H]1[C@@H](O)[C@H](O)C2[C@]3(C)C([C@@H](O)[C@H]4OC(=O)[C@@H]1[C@@]24C)[C@](C)(O)C=C[C@H]3O[C@@H]1O[C@H](CO)[C@@H](O)[C@H](O)[C@H]1O (stereo partly drawn)
inactive: activation [1] 0.893% | Potency [2] | Potency [3]

CC(=O)c1ccc(OCC(=O)N2CCCCC2)cc1
inactive: activation [1] -3% | Potency [2] | Potency [3]

C=C1C(=O)OC2C1C(O)CC1(C)C(O)CCC(C=O)C21 (stereo not drawn)
inactive: activation [1] 13.4% | Potency [2] | Potency [3]

CC1(C)CC[C@]2(C(=O)O)CC[C@]3(C)C(=CCC4[C@@]5(C)CC[C@H](O[C@H]6O[C@H](C(=O)O)[C@@H](O)[C@H](O[C@@H]7O[C@H](CO)[C@H](O)[C@H](O)[C@H]7O)[C@H]6O)C(C)(C)C5CC[C@]43C)[C@@H]2C1 (stereo partly drawn)
inactive: activation [1] -5.36% | Potency [2] | Potency [3]

CC1(CO)CC[C@]2(C(=O)O[C@@H]3O[C@H](CO)[C@@H](O)[C@H](O)[C@H]3O)CC[C@]3(C)C(=CCC4[C@@]5(C)C[C@H](O)[C@H](O[C@@H]6OC[C@@H](O)[C@H](O)[C@H]6O)[C@@](C)(CO)C5CC[C@]43C)C2C1 (stereo partly drawn)
inactive: activation [1] -16% | Potency [2] | Potency [3]
